The list is not random: actives were taken first. Their share in the collection is about 13%.
HSD17B inhib – inhibitors of human HSD17B10 dehydrogenase | Q99714 | recombinant HSD17B10, NADH fluorescence kinetic | Potency, µM (doses to about 57.1 µM), inactives show at the top dose activity change, negative = inhibition, actives largely listed as inhibitors | 75,000 tested, 7.6% active;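 further: the protocol describes HADH2 (HSD17B10) and not the HSD17B4 of the title; potency means the concentration at half of the fitted maximal effect; on the % scale 0 is the no-effect control and ±100 the full control effect; nearly all actives have a fitted effect of over 70% in size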
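Enzyme plus compound, 15 min room temperature; substrate mix added (NAD+ 1 mM, beta-hydroxybutyryl-CoA 90 uM final); plates read kinetically for NADH fluorescence. HADH2 was His-tagged, E. coli-derived, 20 nM.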
AID923 – qHTS Assay for Allosteric/Competitive Inhibitors of Caspase-1: Spectroscopic Profiling in AFC Spectral Region. compound fluorescence, AFC spectral region (405/520 nm). Potency, µM (doses to about 57.5 µM), for inactives: top-dose fluorescence increase, most hits filed as activators. 75,000 tested, 1.1% active. AID 923, 2007; further: potency means the concentration at half of the fitted maximal effect; 0% is about no effect
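Baseline compound fluorescence (AFC region, 405 nm ex/520 nm em) taken from the intercept of kinetic reads with 50 nM caspase-1 and 5 uM Ac-WEHD-AFC; normalized to an on-plate AFC standard curve; compounds titrated up to 57 uM.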
HADH2 inhib – blocks human hydroxyacyl-CoA dehydrogenase type II; recombinant HADH2, NADH fluorescence, beta-hydroxybutyryl-CoA; Potency, µM (highest dose often 57.1 µM), for inactives: top-dose activity change, negative = inhibition, most hits filed as inhibitors; 73,000 tested, 3.4% active; further: potency means the concentration at half of the fitted maximal effect; on the % scale 0 is the no-effect control and ±100 the full control effect; nearly all actives have a fitted effect of over 60% in size
Target sequence (Q99714 whole entry, looked up, one chain of several): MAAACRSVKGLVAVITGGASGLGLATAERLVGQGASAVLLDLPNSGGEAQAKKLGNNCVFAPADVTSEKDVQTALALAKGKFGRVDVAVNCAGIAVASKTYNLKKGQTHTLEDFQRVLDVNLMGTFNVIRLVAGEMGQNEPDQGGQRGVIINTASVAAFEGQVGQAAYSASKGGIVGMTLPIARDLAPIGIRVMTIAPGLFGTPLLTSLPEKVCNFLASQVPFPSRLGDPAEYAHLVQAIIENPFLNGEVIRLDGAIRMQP
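Read-out: 360 nm excitation, 450 nm emission, kinetic over 4 min. Conditions: His-tagged human HADH2 20 nM, pH 9.0 Tris with Tween-20, 1 mM NAD+, 90 uM beta-hydroxybutyryl-CoA.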
A350 fluor – compounds fluorescent in Alexa 350 spectral region. Compound autofluorescence, 340/450 nm, Alexa 350 dye-equivalents; hits give high values. max dye-equivalent concentration, M. 59,000 tested, 11% active. AID 590; in the data active means max dye-equivalent concentration above about 10 nM; inconclusive means mostly about 1.1 nM to 9.6 nM
4MU fluor – compound fluoresces in the 4-MU spectral region | max dye-equivalent concentration, M | 59,000 tested, 11% active | compound autofluorescence, 340/450 nm, 4-MU equivalents; hits give high values | AID 589; in the data active means max dye-equivalent concentration above about 10 nM; inconclusive means mostly about 1.1 nM to 9.6 nM
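Intrinsic fluorescence at 340/450 nm (ex/em) was read after 15 min at room temperature in pH 8.0, 100 mM Tris. Each compound concentration expressed as 4-MU-equivalent concentration from a six-point 4-MU standard series on each plate.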
GBA activity – modulators of human glucocerebrosidase; purified enzyme, resorufin glucoside fluorescence (screen aimed at inhibitors), 20 min; P04062; 48,000 tested, 1.1% active; Potency, µM; in the data active means potency below about 15 µM; inconclusive means mostly about 16 µM to 33 µM;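 further: potency means the concentration at half of the fitted maximal effect; the screen sought inhibitors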
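Wild-type enzyme at 0.2 nM final in 50mM citric acid/KH2PO4, 10mM sodium taurocholate, 0.01% tween-20, pH 5.9, with resorufin beta-D-glucopyranoside at 30 uM final. Compounds titrated, 20 min at RT, red fluorescence read; AC50 from titration.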
Numbers without * were called inactive; [ ] = another dose, or the depositor's remark. Unless noted, the call rests on the fitted dose curve; in most records, active means well fitted curve in the direction sought with a large enough effect; inconclusive means small, poorly fitted or top-dose-only effect, or another doubt; inactive means no such curve, though single readings can be large; an effect the other way counts as inactive or inconclusive.

Results for COc1ccccc1CN(CC(=O)NCc1ccco1)C(=O)CNS(=O)(=O)c1ccc(C)cc1 ?
HSD17B inhib: -16%; AID923: -1%; HADH2 inhib: -2%; A350 fluor: inactive; 4MU fluor: inactive; GBA activity: >77

What do the screens show for `COCc1nnc(NS(=O)(=O)c2ccc(C)cc2)s1`?
HSD17B inhib: 25%; AID923: -1%; HADH2 inhib: 3%; A350 fluor: inconclusive; 4MU fluor: inconclusive; GBA activity: >77

What do the screens show for `COc1nc(-c2ccccc2)ccc1-c1noc(COc2ccccc2)n1`?
HSD17B inhib: 32µM*; AID923: 8%; HADH2 inhib: -6%; A350 fluor: inconclusive; 4MU fluor: inconclusive; GBA activity: >77

How did C/C=C(\C)C(=O)OC1c2c(ccc3ccc(=O)oc23)OC(C)(C)C1OC(C)=O (stereo not given) do in these assays?
HSD17B inhib: inconclusive; AID923: 0%

What do the screens show for `COCCCn1c(=N)c(C(=O)NCc2ccc3c(c2)OCO3)cc2c(=O)n3cccc(C)c3nc21`?
HSD17B inhib: -17%; AID923: 13%; HADH2 inhib: 6%; A350 fluor: 2.9e-07M*; 4MU fluor: 2.2e-07M*; GBA activity: >77

How did O=C(CSc1nnc(-c2ccncc2)n1-c1ccc(F)cc1)NC(=O)NCc1ccco1 do in these assays?
HSD17B inhib: inconclusive; AID923: -1%; HADH2 inhib: 2%; A350 fluor: inactive; 4MU fluor: inactive; GBA activity: >77

What do the screens show for `N#CC1=C(N)Oc2n[nH]c(-c3ccc(F)cc3)c2C1c1cccnc1` (stereo not given)?
HSD17B inhib: -9%; AID923: -1%; HADH2 inhib: -28%; A350 fluor: inactive; 4MU fluor: inactive; GBA activity: >77

How did COc1ccc(NC(=O)c2cnc(C)cn2)cc1-n1cnnn1 do in these assays?
HSD17B inhib: 0%; AID923: 1%; HADH2 inhib: 4%; A350 fluor: inconclusive; 4MU fluor: inconclusive; GBA activity: >77

Results for COCCCn1c(=N)c(C(=O)NCc2ccc3c(c2)OCO3)cc2c(=O)n3ccccc3nc21 ?
HSD17B inhib: inconclusive; AID923: 8%; HADH2 inhib: 13%; A350 fluor: 1.4e-07M*; 4MU fluor: 1.3e-07M*; GBA activity: >77

What do the screens show for `COc1ccc(NC(=O)c2oc3cc(C)c(C)cc3c2C)c(OC)c1`?
HSD17B inhib: 31%; AID923: 0%; HADH2 inhib: 24%; A350 fluor: 2e-07M*; 4MU fluor: 1.5e-07M*; GBA activity: >77

Results for Cc1ccc(-n2c(N)c(C(=O)N3CCOCC3)sc2=S)cc1 ?
HSD17B inhib: inconclusive; AID923: -2%; HADH2 inhib: 1.6µM*; A350 fluor: inactive; 4MU fluor: inactive; GBA activity: >77

Results for CC(C)c1ccc(NC(=O)C(c2ccc3c(c2)OCO3)N2CCN(C(=O)c3ccco3)CC2)cc1 (stereo not given) ?
HSD17B inhib: -3%; AID923: 0%; HADH2 inhib: 0%; A350 fluor: inactive; 4MU fluor: inactive; GBA activity: >77

How did COc1nc(-c2ccccc2)ccc1-c1noc(-c2ccccc2)n1 do in these assays?
HSD17B inhib: -4%; AID923: -1%; HADH2 inhib: 2%; A350 fluor: inactive; 4MU fluor: inactive; GBA activity: >77

Results for CCCCOc1nc2ccccc2nc1C(C#N)C(=O)NC1CCCCC1 (stereo not given) ?
A350 fluor: 2.9e-08M*; 4MU fluor: 3.5e-08M*

What do the screens show for `O=C(Nc1nc(-c2cccs2)cs1)c1ccc(S(=O)(=O)N2CCCC2)cc1`?
HSD17B inhib: inconclusive; AID923: 10%; HADH2 inhib: 118%; A350 fluor: 3.9e-08M*; 4MU fluor: 2.3e-08M*; GBA activity: >77

What do the screens show for `O=C1OCCC1Sc1nc2ccccc2[nH]1` (stereo not given)?
HSD17B inhib: -7%; AID923: 0%; HADH2 inhib: -10%; A350 fluor: inactive; 4MU fluor: inactive; GBA activity: >77

Results for COc1ccccc1N1CCN(C(=O)c2cc(-c3ccco3)on2)CC1 ?
HSD17B inhib: -2%; AID923: 3%; HADH2 inhib: -7%

How did c1ccc2c(c1)[nH]c1nc3nncn3nc12 do in these assays?
HSD17B inhib: -4%; AID923: 2%; HADH2 inhib: 9%

Results for O=C(O)[C@H]1CCCC[C@@H]1c1c2ccc(=O)c(O)c-2oc2c(O)c(O)ccc12 ?
HSD17B inhib: 2µM*; AID923: -4%[11.5 µM]; HADH2 inhib: 1µM*; A350 fluor: inactive; 4MU fluor: inactive

Results for O=C(CN1CCC(c2nc3ccccc3[nH]2)CC1)Nc1ccc2c(c1)OCO2 ?
HSD17B inhib: 1%; AID923: 0%; HADH2 inhib: 19%; A350 fluor: inactive; 4MU fluor: inactive; GBA activity: 14*

How did COc1ccc(S(=O)(=O)N(Cc2ccc(OC)c(OC)c2)Cc2ccco2)cc1 do in these assays?
HSD17B inhib: -20%; AID923: 1%; HADH2 inhib: 1%; A350 fluor: 1e-08M*; 4MU fluor: inconclusive; GBA activity: >77

How did O=C(Nc1ccc(F)cc1)NC1CCN(Cc2nnnn2Cc2ccco2)CC1 do in these assays?
HSD17B inhib: 25µM*; AID923: 3%; HADH2 inhib: -25%; A350 fluor: inactive; 4MU fluor: inactive; GBA activity: >77

How did Cc1cc2nc3c(c(=O)n2[nH]1)CCCC3 do in these assays?
HSD17B inhib: 32µM*; AID923: -1%; HADH2 inhib: inconclusive

What do the screens show for `Cc1oc(-c2cccs2)nc1CS(=O)CC(=O)NCCc1ccccc1` (stereo not given)?
HSD17B inhib: 25µM*; AID923: -3%; HADH2 inhib: -25%

How did O=C(Nc1cccnc1)c1ccccc1F do in these assays?
HSD17B inhib: 4%; AID923: 0%; HADH2 inhib: 3%

What do the screens show for `CCOC(=O)COc1ccc(S(=O)(=O)N2CCN(C(=O)OCC)CC2)cc1`?
HSD17B inhib: -3%; AID923: 2%; HADH2 inhib: 14%; A350 fluor: inactive; 4MU fluor: inactive; GBA activity: >77

What do the screens show for `CCOc1nc(-c2ccccc2)ccc1-c1noc(-c2cccnc2)n1`?
HSD17B inhib: 32µM*; AID923: 2%; HADH2 inhib: -23%; A350 fluor: inconclusive; 4MU fluor: inconclusive; GBA activity: >77
